Reference: PubChem BioAssay (NCI)
The panel holds about 79,000 compounds, 15% with a hit somewhere; the sample as a whole holds those more often. A number with no mark means an inactive call. Calls of active or inactive are those of the source. Rule as the data show it: active = growth inhibition above about 70%; inactive = the rest.

Assay: NCI Yeast Anticancer Drug Screen. Data for the mlh1 rad18 strain (AID 175)
Details: S. cerevisiae mlh1 rad18 strain growth inhibition, hits give high values
Method: Growth inhibition of yeast strains with defined genetic alterations is measured as a screen for potential anti-cancer activity. Selected strains with alterations in DNA damage repair or cell cycle control were exposed to compounds and growth inhibition was measured relative to vehicle treated controls. The strain used in this assay is mlh1 rad18

[1] = at 5.0 µM (retest, dose inferred, filed as 0.5)
[2] = at 50.0 µM (retest, dose inferred, filed as 5.0)

Compound | growth inhibition [1] [%] | growth inhibition [2] | growth inhibition (at 50.0 µM)
O=C(Oc1ccc2c(c1)CN(Cc1ccccc1)CO2)c1ccccc1 | -9 | 49% | 83% (active)
C[C@@](O)(/C=C/[C@H]1CC=CC(=O)O1)[C@@H](C[C@@H](O)\C=C/C=C\C=C\CO)OP(=O)(O)O | -2 | 48% | 19.3%
CCCCOCn1c(=O)[nH]c(=O)c2cc(Br)ccc21 | 28 | 32% | 26.9%
N#CC(C#N)=NNc1ccc(S(=O)(=O)O)cc1 | 63 | 100% (active) | 20.6%
CC(NCCN(C)C)C1CCC2C3CCc4cc(O)ccc4C3CCC12C (configuration not stated) | 4 | 59% | 82.4% (active)
C=C1CC(CCCl)(c2ccccc2)OC1=O (configuration not stated) | 22 | 98% (active) | 91.2% (active)
N#CC1=C(N)N(/N=C/c2ccccc2)C(c2ccccc2)C1(C#N)C#N (configuration not stated) | 14 | 89% (active) | 63.5%
CCOC1=C/C(=N\Nc2ccc([N+](=O)[O-])cc2)CCC1 | 21 | 87% (active) | 41.7%
c1ccc(Cc2cc(-c3ccccc3)n[nH]2)cc1 | -125 | 9% | 96.8% (active)
COc1cc2ccnc(-c3c4ccccc4c(N)c4c(OC)c(OC)ccc34)c2cc1OC | 23 | 23% | 72.7% (active)
O=P(NC1CCCCC1)(OCc1ccccc1)OCc1ccccc1 | 3 | 3% | 34.8%
CCOC(=O)c1cc([N+](=O)[O-])c(Sc2ncnc3nc[nH]c23)c([N+](=O)[O-])c1 | 55 | 89% (active) | 86.2% (active)
CCOC1Oc2ccccc2-c2nc(N)ncc21 (configuration not stated) | 12 | 76% (active) | -21.9%
COC(=O)CC1CCc2c(ccc3ccccc23)C1(C)C(=O)OC (configuration not stated) | -3 | 54% | 27.6%
